Assay outcomes: PubChem BioAssay, Broad Institute
NOMO-1 viab: NOMO-1 AML cell viability reduction, primary screen, STK33 inhibitor project, CellTiter-Glo luminescence; inhibition, % (no concentration beside the values); AID 2330, 2010; 7.5% of 37,000 active; NOMO-1 AML viability, 72 h; in the data active means inhibition above about 80%; inconclusive means no clear call, values can overlap the other calls
YB-1 expr inh: inhibitors of YB-1 gene expression, primary screen, cell-based, fluorescence | AID 434959, 2010 | U2OS, qRT-PCR YB-1 vs CDIP delta delta Cp, 16 h; stronger effect = higher value; zero = DMSO, each unit about twofold | 0.37% of 30,000 active | delta delta Cp (YB-1 minus CDIP) (test concentration not listed);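 active means delta delta Cp rounded down to an integer at or above 3, about 3 SD of DMSO wells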;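 further: higher means less YB-1 transcript or more CDIP transcript relative to DMSO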
U2OS ROS induce: ROS inducers in U2OS cancer cells, primary screen, cell-based, H2DCF-DA fluorescence; 2% of 46,000 active; ROS induction (% of piperlongumine), % at 10 µM; U2OS ROS induction; in the data active means ROS induction above about 79%, passing the limit was not always enough; inconclusive means no clear call, values can overlap the other calls;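 further: 0% = DMSO vehicle median and 100% = reference compound median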
PD-1 reversal: activators reversing PD-1 mediated T-cell inhibition, primary screen, luminescence, primary human CD4 T cells, PD-L1 beads | CellTiter-Glo 96 h | activation, % (no concentration beside the values) | 29,000 tested, under 10 active | AID 2316, 2010; call rule not given here;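 further: 0% = median vehicle wells and 100% = positive control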
Starred values were filed as active, the others as inactive; ? = inconclusive; nt = no result given. Only a selection was taken, and hits are over-represented in it overall.

SMILES	NOMO-1 viab	YB-1 expr inh	U2OS ROS induce	PD-1 reversal
C[C@@H]1CCCCO[C@H](CN(C)Cc2ccccc2)[C@@H](C)CN([C@H](C)CO)C(=O)c2cc(NC(=O)c3ccccc3)ccc2O1	27	0.065	-4	nt
COc1ccc2nc(SCC(=O)NC3CCCCCC3)[nH]c2c1	22	nt	-30	0
Cc1nc2ccc(S(=O)(=O)NCC(=O)N3CCCC3)cc2s1	nt	nt	-7	nt
C[C@@H]1CN([C@@H](C)CO)C(=O)Cc2cc(NC(=O)Cc3cn(C)c4ccccc34)ccc2O[C@@H]1CN(C)Cc1ccc(Oc2ccccc2)cc1	115*	-0.059	122*	-5
CCCC(=O)NCc1nc2ccccc2n1C(C)c1ccccc1 (configuration not stated)	nt	nt	-3	nt
C[C@@H]1CN([C@@H](C)CO)C(=O)c2cc(NC(=O)Nc3ccc(C(F)(F)F)cc3)ccc2O[C@H]1CN(C)Cc1ccccc1	96*	-0.026	4	-3
COc1ccc(-c2nc(C#N)c(N3CCN(C)CC3)o2)cc1	nt	nt	-10	nt
Cc1ccc(S(=O)(=O)Nc2ccc3c(c2)CC(=O)N([C@H](C)CO)C[C@@H](C)[C@H](CN(C)CC2CCCCC2)O3)cc1	84*	0.002	5	1
C[C@@H]1CN([C@H](C)CO)C(=O)Cc2cc(NC(=O)Nc3ccc(F)cc3)ccc2O[C@H]1CN(C)Cc1ccc(C(=O)Nc2ccccc2N)cc1	15	-0.17	7	0
O=C(c1cc(-c2ccc(F)cc2)no1)N1CCN(c2cccc(Cl)c2)CC1	nt	nt	-20	nt
C[C@@H]1CN([C@@H](C)CO)C(=O)c2cc(NC(=O)Nc3ccccc3)ccc2O[C@@H]1CN(C)Cc1ccc(-c2ccccc2)cc1	114*	0.63	13	-5
Cc1nnc(SCc2nnnn2-c2ccccc2)[nH]c1=O	15	nt	nt	nt
CCOC(=O)c1cnc2ccc(OCC)cc2c1NC(C)CC (configuration not stated)	117*	-0.39	42	-21
COc1ccc(NC(=O)Nc2ccc3c(c2)C(=O)N([C@H](C)CO)C[C@H](C)[C@@H](CN(C)C(=O)C2CCCCC2)OCCCC[C@@H](C)O3)cc1	16	0.35	114*	-1
COc1cc(C(=O)N(Cc2ccco2)c2ccc(O)cc2)cc(OC)c1OC	0	nt	nt	nt
O=C(ON1C(=O)c2ccccc2C1=O)C1CCCCC1	126*	-0.33	-15	-3
CC1=C(C(=O)Nc2ccccn2)C(c2ccc(C)cc2)C2=C(CC(C)(C)CC2=O)N1 (configuration not stated)	nt	nt	23	nt
Cc1nn(Cc2cccc(C(=O)Nc3ccccc3F)c2)c(C)c1Cl	-2	nt	-5	2
CC(=O)NCCNc1nc2c(-c3ccc(Cl)cc3)nnn2c2ccccc12	nt	nt	33	nt
C[C@H]1CN([C@@H](C)CO)C(=O)c2cccc(NC(=O)Nc3ccc(F)cc3)c2O[C@H]1CN(C)Cc1ccc(C(=O)Nc2ccccc2N)cc1	127*	-0.34	6	-5
CC(C)(C)c1[nH]nc2c1C(c1ccc(OC(=O)c3ccccc3Cl)cc1)C(C#N)=C(N)O2 (configuration not stated)	nt	nt	-9	nt
CCc1cccc(OCC(=O)Nc2ccccc2C(N)=O)c1	52	nt	nt	-4
CCOC(=O)c1c(NC(=O)c2nc3ncccn3n2)sc(C)c1C	-1	nt	-9	-2
Cc1ccc(S(=O)(=O)N(C)C[C@@H]2Oc3ccc(NC(=O)Nc4ccc(C(F)(F)F)cc4)cc3CC(=O)N([C@@H](C)CO)C[C@@H]2C)cc1	115*	0.041	98*	-7
O=C(COc1ccc(Br)cc1)NCC1CCCO1 (configuration not stated)	3	9.5*	6	0
SMILES	NOMO-1 viab	YB-1 expr inh	U2OS ROS induce	PD-1 reversal
COc1ccc(C(Nc2ccccn2)c2cc(Cl)c3cccnc3c2O)cc1[N+](=O)[O-] (configuration not stated)	113*	nt	nt	nt
Cc1cccc(OCC(=O)Nc2ccc(Cl)c(-c3nc4ccc(C)cc4o3)c2)c1	29	nt	nt	nt
C[C@@H]1CN([C@@H](C)CO)C(=O)Cc2cc(NC(=O)Nc3ccc(C(F)(F)F)cc3)ccc2O[C@@H]1CN(C)Cc1ccc(-c2ccccc2)cc1	24	0.13	5	-1
Cc1ccc(NC(=O)c2ccc3c(c2)CCO3)cc1	-9	-0.0086	-8	2
O=C(CCCN1C(=O)c2cccc3cccc(c23)C1=O)Nc1ccccc1[N+](=O)[O-]	6	nt	18	2
Cc1ccc(S(=O)(=O)Nc2ccc3c(c2)C(=O)N([C@@H](C)CO)C[C@H](C)[C@@H](CN(C)Cc2ccc(Oc4ccccc4)cc2)O3)cc1	106*	0.13	110*	-2
C[C@H]1CN([C@@H](C)CO)C(=O)Cc2cc(NS(=O)(=O)c3cn(C)cn3)ccc2O[C@H]1CN(C)Cc1ccc(-c2ccccc2)cc1	51	0.011	95*	1
CC1(C)C(=O)C=CC2(C)C1CC(O)C1(C)C3=CCC(c4ccoc4)C3(C)CCC21 (configuration not stated)	119*	-0.23	14	-11
COc1ccccc1C1CCN(Cc2cccc3ccccc23)CC1	100*	0.58	19	-7
C[C@@H]1CN([C@@H](C)CO)C(=O)c2cccc(NC(=O)Nc3ccc(C(F)(F)F)cc3)c2O[C@H]1CN(C)Cc1ccc(-c2ccccc2)cc1	77	0.023	13	-1
COC1C=CC23c4cc5c(cc4CN(C[C@H]2O)[C@@H]3C1)OCO5 (some centres not stated)	?	0.12	-6	nt
CC(C)NC(=O)Nc1ccc2c(c1)CC(=O)N([C@@H](C)CO)C[C@@H](C)[C@@H](CN(C)Cc1ccc(Oc3ccccc3)cc1)O2	89*	0.11	58	-3
COc1ccc(NC(=O)Nc2cccc3c2O[C@@H](CN(C)S(=O)(=O)c2ccc(OC)cc2)[C@H](C)CN([C@H](C)CO)C3=O)cc1	16	0.079	-9	-2
Cn1cnc([N+](=O)[O-])c1Sc1ncnc2nc[nH]c12	119*	0.15	4	2
COc1ccc(OC)c(NC(=O)CSc2nnc(-c3ccccc3)n2-c2ccccc2)c1	18	nt	?	-2
C[C@H]1CN([C@@H](C)CO)C(=O)c2cccc(NC(=O)Nc3ccccc3)c2O[C@@H]1CN(C)Cc1ccc(C(F)(F)F)cc1	104*	-0.29	46	2
C[C@H]1CN([C@@H](C)CO)C(=O)c2cc(NC(=O)CCC(F)(F)F)ccc2O[C@H]1CN(C)Cc1ccc(C(=O)Nc2ccccc2N)cc1	106*	0.12	3	-2
C[C@@H]1CN([C@H](C)CO)C(=O)c2cccc(NC(=O)c3cnccn3)c2O[C@H]1CN(C)Cc1ccc(Oc2ccccc2)cc1	26	-0.19	21	-2
O=C(NCCCN1CCCC1)c1cnn(-c2ccccc2)c1-n1cccc1	nt	nt	21	nt
C[C@@H]1CN([C@@H](C)CO)C(=O)c2cc(NC(=O)Cc3cn(C)c4ccccc34)ccc2O[C@@H]1CN(C)Cc1ccccc1	63	-0.45	13	-4
Cc1nn(Cc2nnc(-c3cc(C(F)(F)F)cc(C(F)(F)F)c3)o2)c(C)c1Br	19	-0.26	13	-1
